Results taken from PubChem BioAssay (NCATS).
Records with an inconclusive call do not appear. The source made the active and inactive calls. Unless noted, the call rests on the fitted dose curve; in most records, active means well fitted curve in the direction sought with a large enough effect; inconclusive means small, poorly fitted or top-dose-only effect, or another doubt; inactive means no such curve, though single readings can be large; an effect the other way counts as inactive or inconclusive. Residues, ends and D or L forms follow the SMILES beside them. *: point of attachment. Cbz = O=C(OCc1ccccc1)*

Assays:
[1] = NS1 protein of Zika virus - qHTS assay to identify small molecule inhibitors in human HEK 293 cells (AID 1347053); further: nearly all actives have a fitted effect of over 55% in size; further: potency means the concentration at half of the fitted maximal effect
How it was run: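 In this cell-based screen, HEK 293 cultures received compound for one hour before Zika MR766 at MOI = 0.5. NS1 was quantified 24 hours later by TR-FRET, normalized to virus-free wells and infected wells.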

[2] = target: T1, Tyrosine-protein phosphatase non-receptor type substrate 1 (Homo sapiens) + Leukocyte surface antigen CD47 (Homo sapiens) (UniProt P78324+Q08722); test: CD47-SIRPalpha protein protein interaction - LANCE assay qHTS validation (AID 1347057; active means well fitted curve in the direction sought with a large enough effect in the signal ratio, with a control signal flat, not every such curve was filed as active; the % refers to the signal ratio; further: series mostly up to about 38 µM)
How it was run: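 Inhibition of soluble CD47/SIRPalpha ectodomain association by titrated compounds, measured as 665/615 nm time-resolved FRET ratio after sequential 30 min room-temperature incubations.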

[3] = target: T1, Tyrosine-protein phosphatase non-receptor type substrate 1 (Homo sapiens) + Leukocyte surface antigen CD47 (Homo sapiens); test: CD47-SIRPalpha protein protein interaction - HTRF assay qHTS validation (AID 1347058; active means well fitted curve in the direction sought with a large enough effect in the signal ratio, not every such curve was filed as active; the % refers to the signal ratio; further: series mostly up to about 38 µM)
How it was run: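 Soluble extracellular domains (6His-CD47, Avi-tag-biotinylated SIRPalpha) in PBS pH 7.4 with 0.05% IGEPAL CA-630. Compounds were preincubated 30 min at RT with CD47 and anti-His-Eu, then SIRPalpha and SAV-XL665 were added. TR-FRET 665/615 ratio.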

[4] = target: T1, Tyrosine-protein phosphatase non-receptor type substrate 1 (Homo sapiens) + Leukocyte surface antigen CD47 (Homo sapiens); test: CD47-SIRPalpha protein protein interaction - Alpha assay qHTS validation (AID 1347059);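 further: bead proximity luminescence from CD47 binding SIRPalpha after compound preincubation with SIRPalpha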
How it was run: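 AlphaScreen signal between CD47-His (12.5 nM) and biotin-SIRPalpha (25 nM) soluble extracellular domains, bead-captured via Ni-NTA and streptavidin. Compounds, in 7-point titrations, met SIRPalpha 30 min before CD47; PBS pH 7.4 with 0.05% IGEPAL.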

[5] = target: Parathyroid hormone/parathyroid hormone-related peptide receptor (Homo sapiens) (UniProt Q03431); test: qHTS for PTHR1 Agonists: Optimization Screen against the NCGC LOPAC library (AID 1347079);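 further: GloSensor cAMP luminescence in HEK-293 GP2 cells expressing human PTHR1 with IBMX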
How it was run: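 Signal increase flags agonism. GP2 cells, derived from HEK-293, express human PTHR1 and a GloSensor cAMP construct.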

[6] = target: N-terminal Xaa-Pro-Lys N-methyltransferase 1 (Homo sapiens) (UniProt Q9BV86); test: qHTS Assay for Inhibitors of N-terminal methyltransferase 1 (NTMT1): LOPAC validation of the NTMT1 SAHH-coupled ThioGlo3 Assay (AID 1347143);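 further: SAH from peptide methylation measured as thiol fluorescence via SAHH coupling and ThioGlo3; nearly all actives have a fitted effect of over 70% in size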; further: potency means the concentration at half of the fitted maximal effect
How it was run: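 NTMT1 125nM + cpds (various conc.), 1 min RT; add SAM 100uM/SAHH 10uM/ThioGlo3 15uM (addition mix). SAHH-coupled thiol detection, Ex340/Em450, t0 and 30 min RT; signal normalized to background. LOPAC 1280-cpd pilot.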

[7] = test system: Zika virus NS2B-NS3 protease (unlinked); test: Optimization of GU AMC qHTS for Zika virus inhibitors: Unlinked NS2B-NS3 protease assay (AID 1347151); further: nearly all actives have a fitted effect of over 80% in size; further: potency means the concentration at half of the fitted maximal effect
How it was run: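 In this qHTS, compounds acted on 25 nM unlinked Zika NS2B–NS3 in pH 8.0 Tris/Tween buffer. Cleavage of an AMC peptide ran 15 min at room temperature, to about 20% conversion.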

Furin (Homo sapiens) = Furin (Homo sapiens) (UniProt P09958); test: Furin counterscreen qHTS for Zika virus inhibitors (AID 1347149); further: nearly all actives have a fitted effect of over 70% in size; further: potency means the concentration at half of the fitted maximal effect
How it was run: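 Counterscreen measures cleavage of 2 microM BOC-RVRR-AMC, below its ~15 microM Km, by 5 nM full-length human furin at pH 7.0 after a 15-min compound preincubation. Inhibition derives from the 15-min fluorescence increase at 37C.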

Measured: Potency

Parathyroid hormone/parathyroid hormone-related peptide receptor (Homo sapiens), sequence (Q03431 whole entry, looked up): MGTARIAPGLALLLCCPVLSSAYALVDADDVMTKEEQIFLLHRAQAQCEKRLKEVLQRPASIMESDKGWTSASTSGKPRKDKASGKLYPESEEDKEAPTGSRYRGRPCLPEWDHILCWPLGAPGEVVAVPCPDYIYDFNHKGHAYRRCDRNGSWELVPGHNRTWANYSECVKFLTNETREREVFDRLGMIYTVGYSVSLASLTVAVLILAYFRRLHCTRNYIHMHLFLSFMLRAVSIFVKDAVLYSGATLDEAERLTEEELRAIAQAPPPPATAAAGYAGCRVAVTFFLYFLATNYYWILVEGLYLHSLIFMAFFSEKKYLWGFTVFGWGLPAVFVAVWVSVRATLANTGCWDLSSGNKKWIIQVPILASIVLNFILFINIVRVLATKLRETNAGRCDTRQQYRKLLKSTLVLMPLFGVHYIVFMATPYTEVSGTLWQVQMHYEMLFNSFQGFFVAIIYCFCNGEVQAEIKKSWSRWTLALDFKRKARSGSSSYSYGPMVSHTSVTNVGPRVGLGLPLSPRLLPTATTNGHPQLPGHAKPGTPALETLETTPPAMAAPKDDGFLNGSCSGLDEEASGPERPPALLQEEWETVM
N-terminal Xaa-Pro-Lys N-methyltransferase 1 (Homo sapiens), sequence (Q9BV86 whole entry, looked up): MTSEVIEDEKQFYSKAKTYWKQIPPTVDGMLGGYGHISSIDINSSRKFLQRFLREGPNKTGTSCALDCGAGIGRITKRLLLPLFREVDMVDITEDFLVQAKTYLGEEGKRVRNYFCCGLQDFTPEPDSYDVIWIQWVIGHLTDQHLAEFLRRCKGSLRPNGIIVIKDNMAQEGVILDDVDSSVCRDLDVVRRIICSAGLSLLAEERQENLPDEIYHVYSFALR
T1 sequence (P78324 whole entry, looked up, the tested form may be a part): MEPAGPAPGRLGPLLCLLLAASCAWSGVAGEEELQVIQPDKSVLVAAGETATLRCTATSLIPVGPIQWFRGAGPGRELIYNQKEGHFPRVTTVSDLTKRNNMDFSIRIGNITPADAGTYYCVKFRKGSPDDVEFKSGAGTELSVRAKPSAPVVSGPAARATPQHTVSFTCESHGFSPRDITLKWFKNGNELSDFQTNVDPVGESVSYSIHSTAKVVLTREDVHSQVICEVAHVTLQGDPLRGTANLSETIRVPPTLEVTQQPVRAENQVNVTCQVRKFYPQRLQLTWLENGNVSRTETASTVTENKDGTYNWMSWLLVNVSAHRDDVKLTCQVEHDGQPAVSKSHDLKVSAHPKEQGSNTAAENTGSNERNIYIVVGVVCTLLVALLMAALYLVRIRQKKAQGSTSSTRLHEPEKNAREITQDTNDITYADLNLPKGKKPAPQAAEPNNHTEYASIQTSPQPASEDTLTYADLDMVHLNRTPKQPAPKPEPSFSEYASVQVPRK
T1 sequence (Q08722 whole entry, looked up, the tested form may be a part): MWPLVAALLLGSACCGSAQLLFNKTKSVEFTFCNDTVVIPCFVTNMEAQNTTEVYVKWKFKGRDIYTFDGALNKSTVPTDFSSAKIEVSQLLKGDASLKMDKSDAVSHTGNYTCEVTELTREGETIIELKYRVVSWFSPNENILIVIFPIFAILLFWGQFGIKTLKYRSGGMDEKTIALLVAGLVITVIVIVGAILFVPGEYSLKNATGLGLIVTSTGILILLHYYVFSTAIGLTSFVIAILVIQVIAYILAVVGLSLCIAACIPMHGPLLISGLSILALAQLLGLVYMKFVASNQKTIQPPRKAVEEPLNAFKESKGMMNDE
Furin (Homo sapiens), sequence (P09958 whole entry, looked up): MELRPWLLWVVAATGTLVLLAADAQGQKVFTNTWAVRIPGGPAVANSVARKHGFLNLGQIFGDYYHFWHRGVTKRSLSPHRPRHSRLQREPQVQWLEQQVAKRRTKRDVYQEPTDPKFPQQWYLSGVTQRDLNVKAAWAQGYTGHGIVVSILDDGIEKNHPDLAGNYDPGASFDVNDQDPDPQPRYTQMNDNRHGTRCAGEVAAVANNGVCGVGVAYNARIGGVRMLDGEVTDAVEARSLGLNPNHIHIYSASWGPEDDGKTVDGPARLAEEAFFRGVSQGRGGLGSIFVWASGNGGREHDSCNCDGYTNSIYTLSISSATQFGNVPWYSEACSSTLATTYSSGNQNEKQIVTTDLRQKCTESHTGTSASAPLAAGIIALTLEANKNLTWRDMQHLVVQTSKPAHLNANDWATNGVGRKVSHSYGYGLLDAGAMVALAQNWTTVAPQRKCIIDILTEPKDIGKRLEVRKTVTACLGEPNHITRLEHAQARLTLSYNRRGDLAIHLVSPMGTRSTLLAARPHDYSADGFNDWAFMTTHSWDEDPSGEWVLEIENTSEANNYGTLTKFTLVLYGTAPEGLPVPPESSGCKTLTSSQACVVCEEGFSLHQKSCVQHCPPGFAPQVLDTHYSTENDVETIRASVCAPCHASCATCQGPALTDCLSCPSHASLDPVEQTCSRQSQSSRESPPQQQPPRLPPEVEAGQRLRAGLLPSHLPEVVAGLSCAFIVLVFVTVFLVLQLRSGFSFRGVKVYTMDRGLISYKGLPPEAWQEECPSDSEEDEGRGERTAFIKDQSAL

CCCCCCN(CCCCCC)C(=O)Cc1c(-c2ccc(F)cc2)[nH]c2ccccc12
active: [6] 79.4 µM
not listed: [7] | Furin (Homo sapiens)
inactive: all other assays above

C[C@](Cc1ccc(O)c(O)c1)(NN)C(=O)O
active: [6] 39.8 µM
not listed: Furin (Homo sapiens)
inactive: all other assays above

Brc1c(Br)c(Br)c2[nH]cnc2c1Br
active: [6] 50.1 µM
not listed: [7] | Furin (Homo sapiens)
inactive: all other assays above

NC(=O)c1ccccc1
not listed: [7] | Furin (Homo sapiens)
inactive: all other assays above

CCCC[C@@]1(C2CCCC2)Cc2cc(OCC(=O)O)c(Cl)c(Cl)c2C1=O
not listed: [7]
inactive: all other assays above

OCC1NCC(O)C(O)C1O (centres undefined)
not listed: [7] | Furin (Homo sapiens)
inactive: all other assays above

CCCCOc1cc(CC2CNC(=O)N2)ccc1OC (centres undefined)
not listed: [7] | Furin (Homo sapiens)
inactive: all other assays above

CC(C)[C@H](NC(=O)OCc1ccccc1)C(=O)N[C@H](C=O)Cc1ccccc1 (Cbz-Val-Phe-aldehyde)
not listed: [7] | Furin (Homo sapiens)
inactive: all other assays above

CC[N+](CC)(CC)CC(=O)Nc1c(C)cccc1C
not listed: [7] | Furin (Homo sapiens)
inactive: all other assays above

CCCCCCCCCC(=O)NC(CN1CCOCC1)[C@H](O)c1ccccc1 (some centres undefined)
not listed: [7] | Furin (Homo sapiens)
inactive: all other assays above

C=CC[C@H](N)C(=O)O
not listed: [7] | Furin (Homo sapiens)
inactive: all other assays above

COC(=O)[C@H](NC(=O)c1cc(-c2ccccc2)nc2ccccc12)c1ccccc1
active: [6] 56.2 µM
not listed: [7] | Furin (Homo sapiens)
inactive: all other assays above

Clc1nccc2c1ccc1ccccc12
active: [6] 50.1 µM
not listed: [7] | Furin (Homo sapiens)
inactive: all other assays above

Cc1nc(N=Nc2ccc(C(=O)O)cc2)c(COP(=O)(O)O)c(C=O)c1O
inactive: [1] | [2] | [3] | [4]

N=C(N)c1ccc(N)cc1
inactive: [1] | [2] | [3] | [4] | [5]

COc1ccccc1N1CCN(CCCCN2C(=O)c3ccccc3C2=O)CC1
not listed: [7] | Furin (Homo sapiens)
inactive: all other assays above

C=CCn1c(=O)c2c(nc(-c3ccc(S(=O)(=O)O)cc3)n2C)n(C)c1=O
active: [6] 15.8 µM
not listed: [7] | Furin (Homo sapiens)
inactive: all other assays above

Cn1cc(C(=O)OCC2CCN(CCNS(C)(=O)=O)CC2)c2ccccc21
not listed: [7] | Furin (Homo sapiens)
inactive: all other assays above

COc1ccc2c(c1)c(CC(=O)O)c(C)n2Cc1ccc(Cl)cc1
inactive: [1] | [2] | [3] | [4] | [5]

CC1=C(/C=C/C(C)=C/C=C/C(C)=C\C(=O)O)C(C)(C)CCC1
inactive: [1] | [2] | [3] | [4] | [5]

Cn1ccnc1
inactive: [1] | [2] | [3] | [4]

Nc1ncnc2c1nc(Sc1ccc(Cl)cc1)n2[C@H]1OC2COP(=O)(O)O[C@@H]2C1O (some centres undefined)
not listed: [7] | Furin (Homo sapiens)
inactive: all other assays above

COC1(C2=NCCN2)COc2ccccc2O1 (centres undefined)
not listed: Furin (Homo sapiens)
inactive: all other assays above

CNc1ncnc2c1ncn2[C@H]1C[C@H](OP(=O)(O)O)[C@@H](COP(=O)(O)O)O1
not listed: [7] | Furin (Homo sapiens)
inactive: all other assays above

NC(C(=O)N[C@@H]1C(=O)N2C(C(=O)O)=C(Cl)CS[C@H]12)c1ccccc1 (some centres undefined)
inactive: [1] | [2] | [3] | [4]

Oc1cc(O)c2c(c1)O[C@H](c1ccc(O)c(O)c1)[C@@H](O)C2
active: [6] 44.7 µM
not listed: [7] | Furin (Homo sapiens)
inactive: all other assays above

CCCCCC(O)CCCC(=O)O (centres undefined)
not listed: [7] | Furin (Homo sapiens)
inactive: all other assays above

CCCCCCCCCCC(C)(C)C(=O)Nc1c(OC)cc(OC)cc1OC
inactive: [1] | [2] | [3] | [4] | [5]

COc1cccc(OC)c1OCCNCC1CSc2ccccc2O1 (centres undefined)
inactive: [1] | [2] | [3] | [4] | [5]

COc1cc(CNC(=O)CCCCCCC(C)C)ccc1O
inactive: [1] | [2] | [3] | [4] | [5]

O=C(O)c1cc(=O)cc(C(=O)O)[nH]1
not listed: [7] | Furin (Homo sapiens)
inactive: all other assays above

NC(N)=N[C@@H](CCC(=O)O)C(=O)O
inactive: [1] | [2] | [3] | [4]

Cn1cc(C(F)(F)F)nc1-c1ccc(OCC(O)CNCCOc2ccc(O)c(C(N)=O)c2)cc1 (centres undefined)
active: [6] 56.2 µM | Furin (Homo sapiens) 24.1 µM | [7] 26.7 µM
inactive: all other assays above

O=C1C2C=CC=CC2=NC(=S)N1CCN1CCC(=C(c2ccc(F)cc2)c2ccc(F)cc2)CC1 (centres undefined)
inactive: [1] | [2] | [3] | [4]

COC(=O)C(N)Cc1ccc(Cl)cc1 (centres undefined)
not listed: [7] | Furin (Homo sapiens)
inactive: all other assays above

CN1CCC2(CCN3CCc4c(oc5ccccc45)C3C2)N(C)C1=O (centres undefined)
inactive: [1] | [2] | [3] | [4] | [5]

CCCOC(=O)c1c(-c2ccccc2)nc(CC)c(C(=O)SCC)c1CCC
not listed: [7] | Furin (Homo sapiens)
inactive: all other assays above

N=C(N)c1ccc(OCCCCCOc2ccc(C(=N)N)cc2)cc1 (tested in a mixture with another compound)
inactive: [1] | [2] | [3] | [4]

CSC(N)=NCCC[C@H](N)C(=O)O
not listed: Furin (Homo sapiens)
inactive: all other assays above

COc1cc([C@@H]2c3cc4c(cc3[C@H](O)C3COC(=O)[C@@H]32)OCO4)cc(OC)c1OC (some centres undefined)
not listed: Furin (Homo sapiens)
inactive: all other assays above

c1ccc2c(c1)CC(N1CCN(c3cccc4c3OCCO4)CC1)C2
not listed: Furin (Homo sapiens)
inactive: all other assays above

S=C(S)N1CCCC1
active: [1] 7.94 µM | [6] 20 µM
not listed: Furin (Homo sapiens)
inactive: all other assays above

Nc1ncnc2c1ncn2C1CCCC1
not listed: Furin (Homo sapiens)
inactive: all other assays above

COc1ccc(CCn2nnnc2C2(c3ccc(C)cc3)CC2)cc1
not listed: Furin (Homo sapiens)
inactive: all other assays above

CC1C(=O)N(C)C(=O)c2nc[nH]c21 (centres undefined)
not listed: Furin (Homo sapiens)
inactive: all other assays above

CSC(=N)N
not listed: Furin (Homo sapiens)
inactive: all other assays above

CC(N)(C(=O)O)c1ccc(C(=O)O)cc1 (centres undefined)
not listed: Furin (Homo sapiens)
inactive: all other assays above

Cc1nc2n(c(=O)c1CCN1CCC(c3noc4cc(F)ccc34)CC1)CCCC2O (centres undefined)
not listed: Furin (Homo sapiens)
inactive: all other assays above

COc1ccc(CCN(C)CCc2ccc(OC)c(OC)c2)cc1OC
not listed: Furin (Homo sapiens)
inactive: all other assays above

CCn1c(=O)[nH]c2cc(Cl)c(Cl)cc21
not listed: Furin (Homo sapiens)
inactive: all other assays above

N[C@H]1CONC1=O
not listed: Furin (Homo sapiens)
inactive: all other assays above

Nc1ncnc2c1ncn2C1CCCO1 (centres undefined)
not listed: Furin (Homo sapiens)
inactive: all other assays above

CN(CC[C@@H](Oc1ccc(C(F)(F)F)cc1)c1ccccc1)CC(=O)O
not listed: Furin (Homo sapiens)
inactive: all other assays above

OC[C@H]1NC[C@@H](O)[C@@H]1O
not listed: Furin (Homo sapiens)
inactive: all other assays above

CCCCC[C@H](CC(=O)NO)C(=O)N[C@H](C(=O)N1CCC[C@H]1CO)C(C)C
not listed: Furin (Homo sapiens)
inactive: all other assays above

CC1CCN=C(N)S1 (centres undefined)
not listed: Furin (Homo sapiens)
inactive: all other assays above

[N-]=[N+]=Nc1ccc(C(=O)CSC[C@H](NC(=O)CC[C@H](N)C(=O)O)C(=O)NCC(=O)O)cc1
active: [7] 7.52 µM
not listed: Furin (Homo sapiens)
inactive: all other assays above

COc1cc(N)c(Cl)cc1C(=O)OCCN1CCCCC1
not listed: Furin (Homo sapiens)
inactive: all other assays above

CCCCCCC(=O)OC1CC(C)(C)NC(C)(C)C1
not listed: Furin (Homo sapiens)
inactive: all other assays above

CC(=O)N[C@@H](Cc1c[nH]c2ccccc12)C(=O)OCc1cc(C(F)(F)F)cc(C(F)(F)F)c1
not listed: Furin (Homo sapiens)
inactive: all other assays above

Nc1nc2[nH]c(=O)cnc2c(=O)[nH]1
active: [6] 56.2 µM | [7] 13.4 µM
not listed: Furin (Homo sapiens)
inactive: all other assays above

Cc1cc2c(cc1Cl)N(C(=O)Nc1ccnc3ccccc13)CC2
not listed: Furin (Homo sapiens)
inactive: all other assays above

CCCCCCCCCC[Si](C)(C)CCC(=O)NC(Cc1ccc(C)cc1)c1ccccc1 (centres undefined)
not listed: Furin (Homo sapiens)
inactive: all other assays above
